Laboratory results: PubChem BioAssay (NCI)
This is part of a sample that, as a whole, favours compounds with a hit. Of some 83,000 tested, about 20% had one in any assay.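 Compound tested at a single concentration for 48 hours in 96-well plates; a percent growth value below 10 was scored as active.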 Values without a mark were called inactive. Activity calls are given as the source filed them.

Tests used:
Test in all cases: NCI-60 one-dose screen, 48 h (100 = growth as untreated, 0 = no growth, -100 = all killed)
Details in all cases: 10 µM unless noted
[1] = test system: SK-MEL-2 melanoma
[2] = test system: EKVX NSCLC
[3] = test system: SN12C renal
[4] = test system: UO-31 renal
[5] = test system: TK-10 renal
[6] = test system: ACHN renal
[7] = test system: CAKI-1 renal
[8] = test system: A498 renal
[9] = test system: CCRF-CEM leukemia
[10] = test system: MOLT-4 leukemia
[11] = test system: RPMI-8226 leukemia
[12] = test system: OVCAR-8 ovarian
[13] = test system: OVCAR-5 ovarian
[14] = test system: OVCAR-4 ovarian
[15] = test system: SK-OV-3 ovarian
[16] = test system: IGROV1 ovarian
[17] = test system: OVCAR-3 ovarian
[18] = test system: HS 578T breast
[19] = test system: NCI/ADR-RES ovarian

COc1ccc(/C=N\NC(=O)c2cc(-c3ccc(Br)cc3)n(-c3ccc(S(N)(=O)=O)cc3)n2)cc1
growth [1]: 54.3%
growth [2]: 61.2%
growth [3]: 63%
growth [4]: 50.1%
growth [5]: 29.1%
growth [6]: 44.3%
growth [7]: 26.3%
growth [8]: -6.38% (active)
growth [9]: 55.6%
growth [10]: 62.3%
growth [11]: 61.1%
growth [12]: 72%
growth [13]: 82.5%
growth [14]: 57.6%
growth [15]: 74.1%
growth [16]: 46.2%
growth [17]: 21.2%
growth [18]: 22.4%
growth [19]: 31.4%

CCc1c2c(nc3ccc(OC(=O)OCc4ccc(B5OC(C)(C)C(C)(C)O5)cc4)cc13)-c1cc3c(c(=O)n1C2)COC(=O)[C@]3(O)CC
growth [1]: -30.5% (active)
growth [2]: 37.3%
growth [3]: -4.2% (active)
growth [4]: -72.1% (active)
growth [5]: 0.26% (active)
growth [6]: -53.6% (active)
growth [7]: -44.1% (active)
growth [8]: -65.1% (active)
growth [9]: 17.9%
growth [10]: 20.3%
growth [11]: 8.86% (active)
growth [12]: 0.492% (active)
growth [13]: -16% (active)
growth [14]: 11.1%
growth [15]: 3.1% (active)
growth [16]: 6.81% (active)
growth [17]: -17.5% (active)
growth [18]: 20.7%
growth [19]: -0.875% (active)

Cc1cccc(NC(=O)CSc2nc3ccccc3[nH]2)c1
growth [1]: 109%
growth [2]: 93.4%
growth [3]: 98.8%
growth [4]: 75%
growth [5]: 106%
growth [6]: 97.5%
growth [7]: 82.6%
growth [8]: 53.4%
growth [9]: 102%
growth [10]: 102%
growth [11]: 99.8%
growth [12]: 103%
growth [13]: 106%
growth [14]: 93.2%
growth [15]: 95.9%
growth [16]: 97.6%
growth [17]: 107%
growth [18]: 90.7%
growth [19]: 98.4%

COCCN(C(=O)c1ccc(F)cc1F)c1c(N)n(Cc2ccccc2)c(=O)[nH]c1=O
growth [1]: 98.7%
growth [2]: 109%
growth [3]: 108%
growth [4]: 83.4%
growth [5]: 119%
growth [6]: 103%
growth [7]: 106%
growth [8]: 100%
growth [9]: 94.5%
growth [10]: 98.1%
growth [11]: 112%
growth [12]: 112%
growth [13]: 92.2%
growth [14]: 98.9%
growth [15]: 111%
growth [16]: 2.97% (active)
growth [17]: 115%
growth [18]: 107%
growth [19]: 110%

O=C(c1ccccc1)c1c(/C=C/c2ccc(Cl)cc2)nc2ccccc2c1/C=C/c1cccs1
growth [1]: 103%
growth [2]: 88.2%
growth [3]: 90.2%
growth [4]: 82.9%
growth [5]: 99%
growth [6]: 93.8%
growth [7]: 81.2%
growth [8]: 77.1%
growth [9]: 96.4%
growth [10]: 94.2%
growth [11]: 94.6%
growth [12]: 98%
growth [13]: 98.1%
growth [14]: 96.3%
growth [15]: 97.2%
growth [16]: 94.1%
growth [17]: 95.4%
growth [18]: 106%
growth [19]: 99.8%

O=C1Nc2ccc(F)cc2C12Nc1cc(Cl)ccc1S2 (stereo not drawn)
growth [1]: 157%
growth [2]: 89.2%
growth [3]: 97.9%
growth [4]: 80.4%
growth [5]: 188%
growth [6]: 99.8%
growth [7]: 55.2%
growth [8]: 89.2%
growth [9]: 76.4%
growth [10]: 74.5%
growth [11]: 32.9%
growth [12]: 96.9%
growth [13]: 121%
growth [14]: 77.9%
growth [15]: 83.8%
growth [17]: 82.8%
growth [18]: 94.4%
growth [19]: 93.4%

COc1ccc2c(c1)O/C(=C\c1cccc(OCC(=O)Nc3nc4ccccc4s3)c1)C2=O
growth [1]: 91.8%
growth [2]: 100%
growth [3]: 43.7%
growth [4]: -61.3% (active)
growth [5]: 132%
growth [6]: 98.2%
growth [7]: -88.3% (active)
growth [8]: 110%
growth [9]: -61.4% (active)
growth [10]: 18.4%
growth [11]: 53.4%
growth [12]: 5.46% (active)
growth [13]: 95.7%
growth [14]: 81.7%
growth [15]: 99.1%
growth [17]: 88.6%
growth [18]: 93.8%
growth [19]: -60.1% (active)

N/C(=N/N=C/c1ccccc1)N/N=C\c1ccccc1
growth [1]: 42.1%
growth [2]: 76.5%
growth [3]: 67.4%
growth [4]: 68.2%
growth [5]: 73.9%
growth [6]: 76%
growth [7]: 62.9%
growth [8]: 66.6%
growth [9]: 50.6%
growth [10]: 30.4%
growth [11]: 55.3%
growth [12]: 65.2%
growth [13]: 83.4%
growth [14]: 87.2%
growth [15]: 72.4%
growth [16]: 73%
growth [17]: 12.6%
growth [18]: 67.7%
growth [19]: 10.7%

CC(C)=C[C@@H]1c2c(c3ccccc3n(C)c2=O)O[C@H]2c3c(c4ccccc4n(C)c3=O)OC(C)(C)[C@@H]12
growth [1]: 66.4%
growth [2]: 90.9%
growth [3]: 115%
growth [4]: 63.1%
growth [5]: 123%
growth [6]: 70.4%
growth [7]: 87.7%
growth [8]: 102%
growth [9]: 46.6%
growth [10]: 39.5%
growth [11]: -36.8% (active)
growth [12]: 90.4%
growth [13]: 98.7%
growth [14]: 64.9%
growth [15]: 118%
growth [17]: 91.9%
growth [18]: 93.2%
growth [19]: 75.4%

COc1ccc2c(c1)C(=O)/C(=C/c1cccc(OCC(=O)Nc3nc(C)c(C)s3)c1)O2
growth [1]: 59.9%
growth [2]: -45.3% (active)
growth [3]: 3.1% (active)
growth [4]: -79.1% (active)
growth [5]: -14.3% (active)
growth [6]: -56.5% (active)
growth [7]: -81.5% (active)
growth [8]: 97.2%
growth [9]: -69.6% (active)
growth [10]: -65.4% (active)
growth [11]: -63.3% (active)
growth [12]: 4.69% (active)
growth [13]: -77.3% (active)
growth [14]: -66.7% (active)
growth [15]: 46.1%
growth [17]: -58.9% (active)
growth [18]: 5.38% (active)
growth [19]: -59% (active)

COc1cc(C2CC(=O)Nc3c2c(C)nn3-c2nc3ccccc3[nH]2)c(OC)c2c1OCO2 (stereo not drawn)
growth [1]: 80.7%
growth [2]: 71.7%
growth [3]: 82.2%
growth [4]: 40.2%
growth [5]: 36.4%
growth [6]: 86.2%
growth [7]: 40.6%
growth [8]: 38.8%
growth [9]: 61.7%
growth [10]: 13.5%
growth [11]: 60.1%
growth [12]: 67.9%
growth [13]: 105%
growth [14]: 76%
growth [15]: 81.7%
growth [16]: 63.1%
growth [17]: 68.8%
growth [18]: 53.1%
growth [19]: 63.2%

COc1cc(C2CC(c3ccc(Nc4ccnc5cc(Cl)ccc45)cc3)=NN2C=O)cc(OC)c1OC (stereo not drawn)
growth [1]: 97.4%
growth [2]: 76.7%
growth [3]: 86.7%
growth [4]: 61.9%
growth [5]: 92.8%
growth [6]: 87.5%
growth [7]: 86.7%
growth [8]: 93.2%
growth [9]: 58%
growth [10]: 43.1%
growth [11]: 21.3%
growth [12]: 74%
growth [13]: 109%
growth [14]: 86.3%
growth [15]: 86.8%
growth [16]: 106%
growth [17]: 2.55% (active)
growth [18]: 26.2%
growth [19]: 73.4%

COc1cc(C2NC(=O)c3ccccc3N2)ccc1OCCCCCOc1c(OC)cc(C2=NOC(c3cc(OC)c(OC)c(OC)c3)C2)cc1OC (stereo not drawn)
growth [1]: 76.9%
growth [2]: 50.6%
growth [3]: 92.6%
growth [4]: 69.2%
growth [5]: 100%
growth [6]: 41.3%
growth [7]: 89.2%
growth [8]: 99.3%
growth [9]: 44.8%
growth [10]: 24.6%
growth [11]: -22.2% (active)
growth [12]: 88.2%
growth [13]: 103%
growth [14]: 28.8%
growth [15]: 93.8%
growth [16]: 15.2%
growth [17]: 78.6%
growth [18]: 102%
growth [19]: 65%

CCCCCCCCCCCC(c1ccccc1)[N+](C)(C)C (stereo not drawn)
growth [1]: -19.8% (active)
growth [2]: 42.7%
growth [3]: 9.01% (active)
growth [4]: 80.8%
growth [5]: 1.24% (active)
growth [6]: 81.9%
growth [7]: 102%
growth [8]: 55.4%
growth [9]: 16.1%
growth [10]: 5.29% (active)
growth [11]: -16.1% (active)
growth [12]: 19.3%
growth [13]: 17.3%
growth [14]: 9.74% (active)
growth [15]: 10.3%
growth [16]: -60.8% (active)
growth [17]: 18.6%
growth [19]: 91.7%

CCOP(=O)(OCC)C1CP(=O)(c2ccccc2)CC(C)=C1Cl (stereo not drawn)
growth [1]: 102%
growth [2]: 107%
growth [3]: 96%
growth [4]: 68.1%
growth [5]: 77.1%
growth [6]: 109%
growth [7]: 108%
growth [8]: 111%
growth [9]: -90.6% (active)
growth [10]: 93%
growth [11]: 69.6%
growth [12]: 85.7%
growth [13]: 97.8%
growth [14]: 107%
growth [15]: 127%
growth [17]: 104%
growth [18]: 112%
growth [19]: 93.5%

Cc1ccc(S(=O)(=O)NCC[C@@H]2C[C@H]2c2cc3ccccc3s2)cc1
growth [1]: 111%
growth [2]: 95%
growth [3]: 91.6%
growth [4]: 84%
growth [5]: 110%
growth [6]: 102%
growth [7]: 79.6%
growth [8]: 81.7%
growth [9]: 96.4%
growth [10]: 92.6%
growth [11]: 83.4%
growth [12]: 97.3%
growth [13]: 106%
growth [14]: 78.3%
growth [15]: 107%
growth [16]: 101%
growth [17]: 101%
growth [18]: 91.5%
growth [19]: 96.9%
